Bioassay records from PubChem.
DT40 TDP1 no CPT: qHTS for Inhibitors of human tyrosyl-DNA phosphodiesterase 1 (TDP1): qHTS in cells in absence of CPT; DT40 Tdp1-/- hTDP1 cells, no CPT, ATP luminescence, 48 h; Potency, µM (highest dose often 46.2 µM), without a hit: at the highest dose activity change, negative = growth inhibition, hits mostly inhibitors; 420,000 tested, 15% active; also: potency is read from the fitted curve at half-maximal effect; nearly all actives have a fitted effect of over 55% in size
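DT40 Tdp1-/-;hTDP1 cells, no CPT (DMSO vehicle only), 400 cells/well; compounds pin-transferred; ≥48 hr, 37 °C; CellTiter-Glo 30 min RT dark, luminescence read.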
TDP1 inh: qHTS Assay for Inhibitors of Tyrosyl-DNA Phosphodiesterase (TDP1); AID 485290, 2010; Tyrosyl-DNA phosphodiesterase 1 (Homo sapiens), Q9NUW8; 350,000 tested, 0.28% active; Potency, µM (series often up to 130 µM), without a hit: at the highest dose activity change, negative = inhibition, usual class: inhibitors; recombinant TDP1, AlphaScreen DNA substrate cleavage; also: potency is read from the fitted curve at half-maximal effect; nearly all actives have a fitted effect of over 40% in size
Target sequence (Q9NUW8 whole entry, looked up): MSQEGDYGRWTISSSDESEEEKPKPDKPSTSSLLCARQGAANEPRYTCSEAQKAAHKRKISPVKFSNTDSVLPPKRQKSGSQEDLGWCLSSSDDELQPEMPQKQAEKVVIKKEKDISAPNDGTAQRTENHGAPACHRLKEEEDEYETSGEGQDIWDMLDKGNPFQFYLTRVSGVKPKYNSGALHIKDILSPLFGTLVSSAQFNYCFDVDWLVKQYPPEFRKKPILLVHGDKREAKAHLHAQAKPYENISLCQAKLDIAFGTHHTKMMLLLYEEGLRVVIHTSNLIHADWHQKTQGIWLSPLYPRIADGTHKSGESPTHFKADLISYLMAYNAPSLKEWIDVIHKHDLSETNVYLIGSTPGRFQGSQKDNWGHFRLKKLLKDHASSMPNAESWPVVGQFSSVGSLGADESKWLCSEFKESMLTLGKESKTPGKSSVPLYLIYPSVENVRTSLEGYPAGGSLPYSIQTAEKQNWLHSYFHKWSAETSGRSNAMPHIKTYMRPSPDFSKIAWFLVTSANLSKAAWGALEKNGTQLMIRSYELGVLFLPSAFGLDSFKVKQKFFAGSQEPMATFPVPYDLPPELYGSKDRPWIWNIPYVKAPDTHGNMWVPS
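E. coli-derived human Tdp1, 1 nM final. Cpd preinc 15 min RT; substrate 15 nM final, 5 min RT; AS bead mix 10 ug/ml final, 10 min RT. Signal loss = tyrosine-FITC cleavage. No-enzyme wells = max signal.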
Giardia killer: Small Molecules that selectively kill Giardia lamblia: qHTS; activity change, % at 7.66 µM, hits read low; AID 540267, 2011; Giardia lamblia trophozoite viability; 340,000 tested, 0.15% active; in the data active = activity change below about -80%; inconclusive = between about -30% and that limit;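 also: parasites exposed to compound for two days anaerobically before the ATP read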
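Media and compound were dispensed first, then trophozoites at 100 cells/well; plates sat 48 hrs at 37 deg C without oxygen before ATP luminescence reagent was added and read after 15-30 min at room temperature.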
IL-1B inflam inh: qHTS for Inhibitors of Inflammasome Signaling: IL-1-beta AlphaLISA Primary Screen. THP-1 LPS/ATP IL-1B secretion, AlphaLISA, 16 h; hits give low values. activity change, % at 57.5 µM. 360,000 tested, 4.7% active; in the data active = activity change below about -50%; inconclusive = mostly about -30% to -49%
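Secreted IL-1B measured by AlphaLISA bead assay after 16 h compound exposure of THP-1 cells; compounds (final up to 57.5 uM) added 1 h before LPS (250 ng/mL) and ATP (1.25 mM) stimulation; lower signal means less secretion.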
TDP1 cell CPT: qHTS for Inhibitors of human tyrosyl-DNA phosphodiesterase 1 (TDP1): qHTS in cells in presence of CPT. chicken DT40 Tdp1-/-;hTDP1 cells + 20 nM CPT, ATP luminescence, 48 h. 420,000 tested, 12% active. Potency, µM (top dose mostly 46.2 µM), without a hit: at the highest dose activity change, negative = growth inhibition, actives largely listed as inhibitors; also: potency is read from the fitted curve at half-maximal effect; nearly all actives have a fitted effect of over 55% in size
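Chicken DT40 Tdp1-/- cells stably complemented with human TDP1 were seeded at 400 cells/well in medium containing 20 nM camptothecin, exposed to pin-transferred compounds, and grown at 37 °C for at least 48 hr. Viability was read as ATP luminescence.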
ELG1 repair inh: qHTS screen for small molecules that inhibit ELG1-dependent DNA repair in human embryonic kidney (HEK293T) cells expressing luciferase-tagged ELG1. HEK293T ELG1-luciferase reporter, luminescence, 16 h; DNA damage induced by 5-fluorouridine. Potency, µM (series often up to 46.1 µM), for inactives: at the top dose activity change, negative = inhibition, usual class: inhibitors. 330,000 tested, 2.3% active; also: potency is read from the fitted curve at half-maximal effect; nearly all actives have a fitted effect of over 55% in size
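Quantitative HTS, concentration-response format. 2,000 cells/well co-treated with 5-fluorouridine and compound, 16 hr in 5% CO2 at 37 °C; ONE-Glo luminescence read after 30 min.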
Active calls of the source: *; u = inconclusive; x = no result shown; [ ] = remark or other dose. Compounds with a hit are over-represented: about 19% of the library has one in this group of screens. Unless noted, calls follow the shape of the dose curve; as a rule, active = well fitted curve in the direction sought with a large enough effect; inconclusive = small, poorly fitted or top-dose-only effect, or another doubt; inactive = no such curve, though single readings can be large; an effect the other way counts as inactive or inconclusive. % is scaled to controls: 0 for no effect and ±100 for the full control effect.

SMILES | DT40 TDP1 no CPT | TDP1 inh | Giardia killer | IL-1B inflam inh | TDP1 cell CPT | ELG1 repair inh
CCC1CCc2sc(C(=O)N(C)CC(=O)Nc3ccc(OC)cc3)cc2C1 (centres undefined) | 21µM* | -8% | 6 | -3 | u | -1%
CCOc1ccc(-c2nonc2NC(=O)c2oc3ccc(Cl)cc3c2C)cc1 | 0.92µM* | -2% | x | x | 0.92µM* | x
NC(=O)CC(NC(=O)Cc1cccc2ccccc12)c1ccc(N2CCc3ccccc3C2)c([N+](=O)[O-])c1 (centres undefined) | u | 5% | 9 | u | 16µM* | u
Cc1ccc(-c2nnn(CC(=O)N(c3ccccc3)C(C(=O)NC3CCCC3)c3ccncc3)n2)o1 (centres undefined) | 9% | x | -20 | 13 | 9% | 28%
CC(C)C1Cc2[nH]c(=S)[nH]c(=O)c2C(c2ccc(Cl)cc2)O1 (centres undefined) | -3% | x | x | 1 | 10% | x
Cc1ccc(NC(=O)CN2C(=O)NC3(CCCC3)C2=O)cc1S(=O)(=O)N1CCCCC1 | -24% | 1% | 0 | 2 | -9% | 9%
Cc1ccc(NC(=O)CCc2ccc(C)o2)cc1 | -6% | x | 13 | 0 | -15% | 6%
COc1cccc(-c2cc(NCc3ccc(OC)cc3OC)ncn2)c1 | 13µM* | x | x | x | 10µM* | x
O=C(O)c1cc(O)c2c(c1)[C@H]([C@H]1c3cc(C(=O)O)cc(O)c3C(=O)c3c(O[C@@H]4O[C@H](CO)[C@@H](O)[C@H](O)[C@H]4O)cccc31)c1cccc(OC3O[C@H](CO)[C@@H](O)[C@H](O)[C@H]3O)c1C2=O (some centres undefined) | 15µM* | x | 0 | 13 | 15µM* | u
COCc1cc(C)nc2sc(C(=O)Nc3ccc(OC(F)(F)F)cc3)c(N)c12 | -29% | -6% | x | x | -16% | x
CCOC(=O)c1c(NC(=O)CN2CCN(S(=O)(=O)c3cc(Cl)ccc3Cl)CC2)sc(C(=O)N(C)C)c1C | u | x | -1 | -21 | 16µM* | x
Cc1cccc(-n2c(=O)c3c(c4cc(C)ccc4n3C)n(CC(=O)NCC3CCCO3)c2=O)c1 (centres undefined) | -18% | -6% | x | x | 0% | x
CN1C(=O)c2ccccc2Sc2ccc(NC(=O)N3CCN(c4cccc(Cl)c4)CC3)cc21 | 5.2µM* | 3% | x | x | 7.3µM* | x
CC(C)C1Oc2ccccc2N(CC(=O)N(C)C2CCCCC2)C1=O (centres undefined) | u | x | 18 | -74* | u | 7%
COc1ccc(Nc2c(-c3ccc(Cl)cc3)nc3cnccn23)cc1OC | u | 15% | x | x | -3% | x
COc1ccncc1-c1csc(C(O)c2ccccc2)n1 (centres undefined) | -45% | x | x | -11 | u | x
Cn1c(CC(=O)NNC(=O)c2cccnc2)nc2ccccc21 | 12% | -1%[56.1 µM] | -6 | 12 | -6% | 8%
CCN(Cc1ccccc1)C(c1cc2cc(C)cc(C)c2[nH]c1=O)c1nnnn1CCOC (centres undefined) | u | 0% | 3 | -52* | u | -17%
COc1ccccc1/C=C/C=C(\C#N)C(=O)NC(C)c1ccccc1 (centres undefined) | 21µM* | 6% | 9 | -94* | -27% | -17%
CC(C)Oc1ccc(CN2CCC2(C)C(=O)Nc2cnc3ccccc3c2)cc1 (centres undefined) | u | x | x | -15 | 18µM* | x
CN1CCN(c2ccccc2NC(=O)c2cccc([N+](=O)[O-])c2)CC1 | -14% | 0% | 12 | 12 | -5% | -13%
CCCCCc1cc(=O)oc2c(C(CCN3CCCCC3)c3ccc4c(c3)OCO4)c(OC)cc(OC)c12 (centres undefined) | u | x | -10 | -18 | 23µM* | 2%
c1csc(CSc2nc3ccccc3s2)c1 | -7% | -10% | 0 | 2 | -4% | u
COc1ccc(CNC(=O)CC(c2ccc(OC)cc2)N2Cc3ccccc3C2=O)cc1 (centres undefined) | 16µM* | -5% | x | x | u | x
CCCS(=O)(=O)c1nc(S(=O)(=O)c2ccc(C)cc2)c(NCc2ccccc2)s1 | u | 3% | x | x | -27% | x
SMILES | DT40 TDP1 no CPT | TDP1 inh | Giardia killer | IL-1B inflam inh | TDP1 cell CPT | ELG1 repair inh
COc1ccc(-c2cn(-c3ccccc3)nc2CO)cc1 | -22% | 1% | 12 | -11 | u | u
COc1ccc(Cc2nnc(SC(C)C(=O)Nc3ccc(C(N)=O)cc3)o2)cc1 (centres undefined) | 9% | x | 20 | 6 | 3% | -1%
C=C[C@@]1(C)CC[C@H]2C(=CC[C@@H]3[C@]2(C)CCC[C@@]3(C)C(=O)O)C1 | x | 7% | x | x | x | x
CC1(C)CC2CC(C)(CN2C(=O)COC(=O)c2cccc([N+](=O)[O-])c2)C1 (centres undefined) | -27% | 2% | -4 | 21 | u | u
O=C(Cn1c(SCc2ccccc2F)nc2cccnc21)Nc1ccc(F)c(Cl)c1 | u | 0% | x | x | u | x
CCOC(=O)c1ccc(NC(=S)Nc2cccc(C)n2)cc1 | u | -1% | 16 | 19 | u | 8%
COc1ccc(OCc2nnnn2-c2ccccc2)cc1 | -1% | 3% | 12 | -10 | -4% | 16%
Cc1oc2c(Cl)c(Cl)c(O)c(CN(C)C)c2c1C(=O)c1ccc(Cl)cc1 | u | x | -1 | -25 | u | u
Cc1ccc(C2=NC(c3ccc(F)cc3)=Nc3ccc(C)cc3N2)cc1 | u | 5% | x | x | u | x
CC1CC(=O)Nc2ccccc2N1C(=O)CSc1ncnc2sccc12 (centres undefined) | 5% | 2% | 23 | 4 | 13% | -12%
Cc1c(Br)c(C(F)(F)F)nn1CC(=O)NCc1ccccc1 | u | 8% | -6 | -3 | -1% | 16%
O=C(c1ccco1)N1CCN(Cc2cccc3ccccc23)CC1 | u | 4%[0.0935 µM] | 5 | -24 | 8.2µM* | u
O=[N+]([O-])c1cc(C(F)(F)F)cc([N+](=O)[O-])c1NCCN1CCNCC1 | 21µM* | x | -11 | 11 | 21µM* | -4%
O=C(CCN1C(=O)/C(=C\c2ccccc2F)SC1=S)N1CCOCC1 | 0.73µM* | x | x | -2 | u | x
CC(OC(=O)C1CCN(S(=O)(=O)c2ccc(Cl)cc2)CC1)C(=O)NC1CCCCC1C (centres undefined) | -15% | 5% | -1 | 0 | u | -6%
Cc1cccc(C)c1NC(=O)CCCSc1nnc(-c2ccc(F)cc2)n1-c1ccccc1 | u | 6% | 19 | -19 | u | 16µM*
COc1ccccc1C1CN(Cc2c(C)nc3sccn23)Cc2ccccc2O1 (centres undefined) | -20% | x | x | x | 7%[9.04 µM] | x
CN(CC(=O)Nc1ccc(Cl)c(C(F)(F)F)c1)C(=O)/C=C/c1cccs1 | 23µM* | 2% | 9 | -7 | u | -19%
